PubChem BioAssay (NCI)
Where “and” joins values, the source holds several entries; their conditions need not be identical. Identical values can stand only once. Compounds without any hit were thinned out: in the full panel of roughly 83,000, 20% have a hit.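 Cell lines were cultured in 96-well plates, exposed to a single compound concentration, and assessed for percent growth 48 hours later.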 Calls of active or inactive are those of the source. How the source made its calls: active means growth percent below 10; inactive means the rest.

What follows are molecules tested on MDA-MB-468 breast (assay: NCI-60 one-dose screen, 48 h (100 = growth as untreated, 0 = no growth, -100 = all killed)). Details: 10 µM unless noted.

Q: With CCNC(=O)N1CCc2cc(OC)c(OCCc3ccc(OC)c(N)c3)cc2C1c1cc(C)c(C)cc1C (stereo not given) as the molecule, how does the growth read?
A: The growth was 42% (inactive).

Q: Which growth does the source give for NC(=S)Nc1ccc2c(c1)Cc1ccccc1-2 here?
A: The growth was 69.4% (inactive).

Q: With O=C(CCl)NCCNc1nccc(Nc2ccc(S(=O)(=O)Nc3ccccn3)cc2)n1 as the molecule, how does the growth read?
A: The growth was 21.1% (inactive).

Q: With COc1cccc(Nc2ccnc3[nH]c4ccc([N+](=O)[O-])cc4c23)c1 as the molecule, how does the growth read?
A: The growth was 23.1% (inactive).

Q: With COc1ccc(/C=C/C(=O)O)cc1OC as the molecule, how does the growth read?
A: Its growth is 99.5% (inactive) and 102% (inactive).

Q: For O=c1c2cc(F)ccc2sc2c(NCCCNCCO)nc3ccc(Cl)cc3c12, which growth is on record?
A: Its growth is 68.2% (inactive).

Q: COc1cccc(Oc2ccccc2NC(=O)CNC(=O)c2cccc3ccccc23)c1 was tested. Which growth did it give?
A: The growth was 12.1% [5 µM] (inactive).

Q: How did the growth turn out when O=S(=O)(O)c1ccc2c(c1)Sc1cc(S(=O)(=O)O)ccc1O2 was run?
A: Its growth is 107% (inactive).

Q: Nc1c(Cl)cc2c(c1Br)C(=O)c1ccccc1C2=O was tested. Which growth did it give?
A: Its growth is 85.4% (inactive).

Q: CCOc1ccc(NC(=O)c2ccccc2-c2ccccc2C(=O)O)cc1 was tested. Which growth did it give?
A: The growth was 101% (inactive).

Q: Which growth does the source give for CC[C@H](Nc1nc(N)nc(C)c1C#N)c1nc2cccc(NCc3ccc(C(=O)NO)cc3)c2c(=O)n1-c1ccccc1 here?
A: Its growth is 3.26% (active).

Q: For O=C(CCCSc1nc(-c2ccccc2)cc(-c2ccc(Cl)cc2)n1)NO, which growth is on record?
A: The growth was -43.9% (active).

Q: CN1CCN(CC#CCOC(=O)CNC(=O)[C@]23CCC(C)(C)C[C@H]2C2=CC[C@@H]4[C@@]5(C)CC[C@H](O)C(C)(C)[C@@H]5CC[C@@]4(C)[C@]2(C)CC3)CC1 was tested. Which growth did it give?
A: Its growth is 97.5% (inactive).

Q: Which growth does the source give for O=c1ccc(-c2nc(N3CCOCC3)c3ccccc3n2)c[nH]1 here?
A: Its growth is 95.8% (inactive).

Q: Which growth does the source give for Cn1cc(-c2ccc3cc(-c4ccc(CC(=O)Nc5cc(C(C)(C)C)on5)cc4)cnc3c2)cn1 here?
A: The growth was 30.7% (inactive).

Q: Cc1ccc(C(=O)C2=Cc3cc4ccccc4n3Cc3cnnn32)cc1 was tested. Which growth did it give?
A: The growth was 100% (inactive).

Q: For Cc1nc2sc(C(=O)Nc3ccccc3)c(N)c2cc1C(C)O (stereo not given), which growth is on record?
A: Its growth is 28.6% (inactive).

Q: For O=C(Nc1nc2ccc(S(=O)(=O)Nc3ccc(C4(C(F)(F)F)CC4)cc3)cc2[nH]1)c1cnccn1, which growth is on record?
A: Its growth is -12% (active).

Q: COc1ccc2nc3cc(Cl)ccc3c(N)c2c1 was tested. Which growth did it give?
A: The growth was -88.9% (active).

Q: With CC1=CC(O)C2CC1C2(C)C (stereo not given) as the molecule, how does the growth read?
A: The growth was 105% (inactive) and 100% (inactive).

Q: With Cc1cc2[nH]c(=O)c3c4ncccc4cn3c2cc1C as the molecule, how does the growth read?
A: The growth was 23.2% (inactive).

Q: With CCc1nnc(NC(=O)c2nnn(-c3ccccc3)c2-c2ccco2)s1 as the molecule, how does the growth read?
A: Its growth is 95.9% (inactive).

Q: For COc1cc(C(=O)n2nc(N3CCOCC3)c3cc(-n4cccc4)ccc32)cc(OC)c1OC, which growth is on record?
A: The growth was 49.2% (inactive).

Q: O=S(=O)(NCCCNc1nccc(-n2ccc3cccnc32)n1)c1cccc(C(F)(F)F)c1 was tested. Which growth did it give?
A: The growth was 108% (inactive).

Q: With Cc1cccc2c1S/C(=C/c1ccc([N+](=O)[O-])cc1)C2=O as the molecule, how does the growth read?
A: The growth was 112% (inactive).

Q: For N/C(=N\c1nc2c(Br)cccc2s1)C(Br)Br, which growth is on record?
A: The growth was -58.8% (active).

Q: Cn1c([N+](=O)[O-])cnc1C=C1C(=O)c2ccccc2C1=O was tested. Which growth did it give?
A: Its growth is 51.3% (inactive).

Q: CCC(=O)Nc1cc2c(cc1Cl)-c1ccccc1C2 was tested. Which growth did it give?
A: The growth was 97.9% (inactive).

Q: COc1ccc2nc(-c3ccc(Cl)cc3)cc(-c3nnc(SCC(=O)Nc4ccc(C(C)=O)cc4)n3-c3ccccc3)c2c1 was tested. Which growth did it give?
A: Its growth is 91.2% (inactive).

Q: How did the growth turn out when CC(=O)OC/C(C)=C\CC(C)COC(C)=O (stereo not given) was run?
A: The growth was 98.5% (inactive).

Q: COc1ccc(-c2csc(NC(=O)CO[N+](=O)[O-])n2)cc1 was tested. Which growth did it give?
A: Its growth is 113% (inactive).

Q: NCC(=O)NS(=O)(=O)OC[C@H]1O[C@@H](n2cnc3c(N)ncnc32)[C@H](O)[C@@H]1O was tested. Which growth did it give?
A: Its growth is -34.3% (active).

Q: Which growth does the source give for Cc1c(C(=O)C(SC(=S)N2CCOCC2)SC(=S)N2CCOCC2)nnn1-c1ccc([N+](=O)[O-])cc1 here?
A: The growth was 92.7% (inactive).

Q: For Cn1cc(-c2ccc3c(Nc4cccc(NC(=O)Nc5cccc(F)c5)c4)ncnc3c2)cn1, which growth is on record?
A: Its growth is 3.69% (active).

Q: Which growth does the source give for Cc1cc(N[C@@H]2CCC[C@H](Nc3ccnc4cc(Cl)ccc34)C2)nc(N2CCCCCC2)n1 here?
A: The growth was -65.8% (active).

Q: Which growth does the source give for CC(C)N1C(=O)/C(=C2\SC(=S)N(C(C)C)C2=O)SC1=S here?
A: Its growth is 97.1% (inactive).

Q: COc1cc(C(O)C2C(=O)OCC2C2(c3ccc4c(c3)OCO4)SCCCS2)cc(OC)c1OC (stereo not given) was tested. Which growth did it give?
A: Its growth is 92.2% (inactive).

Q: IP(CCCSc1n(Cc2ccc3ccccc3c2)c(-c2ccccc2)c(-c2ccccc2)[n+]1Cc1ccc2ccccc2c1)(c1ccccc1)(c1ccccc1)c1ccccc1 was tested. Which growth did it give?
A: The growth was -21.5% (active).

Q: With Cc1[nH]c(-c2nc3ccccc3[nH]2)c(C)c1C(=O)N1CCOCC1 as the molecule, how does the growth read?
A: The growth was 91.6% (inactive).

Q: For CC(C)(C)c1cc(C(=O)Nc2ccccc2C(=O)NCCN)cc(C(C)(C)C)c1, which growth is on record?
A: Its growth is -76.7% (active).
